# Screening results deposited in PubChem BioAssay by several laboratories.
# Sampled rows, rich in hits. Any-hit rate of the full collection: about 2.5%.
# SUMO Mot1 rescue: blocks SUMOylation pathway, rescuing yeast Mot1-301 growth; S. cerevisiae Mot1-301 growth rescue, ATP luminescence, 38.5C; percent above DMSO median, 100 means doubled; growth rescue, % at 18.8 µM; hit rate 1% among 320,000; AID 2716;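 active = every valid replicate shows activation above 250% relative to neutral control wells; inactive = the rest, any valid replicate at or below 250%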
# V-ATPase pH: regulators of yeast V-ATPase proton transport. AID 504577. S. cerevisiae, pHLuorin cytosolic pH fluorescence. hit rate 0.37% among 350,000. response, % at 10 µM; in the data active = response mostly above about 7.3%, no sharp cut-off; inactive = mostly below about 5.4%; also: actives read high
# Efflux pump inh: blocks antifungal efflux pumps in multiplex yeast assay | S. cerevisiae Candida pump triplex, Nile Red efflux | inhibition, % at 10 µM | hit rate 0.44% among 330,000 | AID 485275;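 active = plate passing quality check with inhibition over a set limit, or well fluorescence over plate mean plus 4 SD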;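 also: Nile Red retained in pooled yeast measured as flow cytometry median fluorescence; higher means more Nile Red kept so more efflux inhibition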
# ATG4B inh: ATG4B (human) cysteine protease inhibition. Q9Y4P1. ATG4B cleavage of LC3-PLA2, NBD-HPC fluorescence, 1 h. inhibition, % at 8.33 µM. hit rate 0.51% among 340,000; in the data active = inhibition above about 40%
# Target sequence (Q9Y4P1 whole entry, looked up): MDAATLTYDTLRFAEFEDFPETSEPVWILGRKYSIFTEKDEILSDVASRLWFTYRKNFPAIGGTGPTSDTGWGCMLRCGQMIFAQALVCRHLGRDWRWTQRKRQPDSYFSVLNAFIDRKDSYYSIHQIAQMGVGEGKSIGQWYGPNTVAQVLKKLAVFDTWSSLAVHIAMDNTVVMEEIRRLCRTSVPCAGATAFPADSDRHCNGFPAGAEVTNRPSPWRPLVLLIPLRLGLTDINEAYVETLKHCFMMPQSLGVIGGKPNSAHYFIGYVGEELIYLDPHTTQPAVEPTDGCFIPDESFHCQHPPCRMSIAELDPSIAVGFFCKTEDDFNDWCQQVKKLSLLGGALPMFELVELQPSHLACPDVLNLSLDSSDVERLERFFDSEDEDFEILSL
# AI-2 QS mod: Vibrio harveyi AI-2 quorum sensing modulation; Vibrio harveyi JMH597 AI-2 luminescence/OD600 ratio, 9 h; hits give low values; strain lacks LuxN and CqsS sensors; 0 = neutral-control median; activity change, % at 7.5 µM; hit rate 0.4% among 300,000; in the data active = activity change below about -75%, passing the limit was not always enough;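 also: luminescence divided by OD600 gain over 9 h not by final OD600 alone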
# Yeast cmpd fluor: compound fluorescence in yeast efflux pump counter-screen | shares compounds with Efflux pump inh | S. cerevisiae AD/pABC3, flow cytometry | fluorescence ratio to DMSO, % at 10 µM | hit rate 4% among 1,700;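 active = fluorescence ratio to DMSO above its plate's cutoff, the plate mean ratio plus 5 SD, cut at about 210% in these data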;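 also: unstained yeast with no Nile Red so the signal is compound autofluorescence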
# CaMdr1 efflux inh: Candida Mdr1 efflux pump inhibition; AID 588518; hit rate 1% among 1,700; S. cerevisiae AD/CaMDR1, Nile Red efflux, flow cytometry; inhibition, % at 10 µM; shares compounds with Efflux pump inh; in the data active = inhibition above about 26%;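 also: higher means more Nile Red retained so more efflux inhibition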
# CaCdr2 efflux inh: Candida Cdr2 efflux pump inhibition; shares compounds with Efflux pump inh; S. cerevisiae AD/CaCDR2, Nile Red retention, flow cytometry; Nile Red retention ratio vs DMSO, % at 10 µM; hit rate 4% among 1,700; AID 588520; in the data active = Nile Red retention ratio vs DMSO above about 190%;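 also: higher ratio means more blocking of Cdr2 efflux of the dye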
# CaCdr1 efflux inh: inhibitors of Candida albicans Cdr1 efflux pump | hit rate 1% among 1,700 | inhibition, % at 10 µM | S. cerevisiae AD/CaCDR1, Nile Red efflux, flow cytometry | AID 588522 | shares compounds with Efflux pump inh;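 active = inhibition above the screen-wide mean plus twice its standard deviation, cut at about 32% in these data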
# A number is an active result; – = inactive; · = not tested or not shown.
SMILES,SUMO Mot1 rescue,V-ATPase pH,Efflux pump inh,ATG4B inh,AI-2 QS mod,Yeast cmpd fluor,CaMdr1 efflux inh,CaCdr2 efflux inh,CaCdr1 efflux inh
CCOC(=O)CCn1c(CC(=O)OCC)nc2ccccc21,–,–,–,–,–,·,·,·,·
O=C(Cc1ccc(-c2ccccc2)cc1)NCc1cccnc1,–,–,–,–,–,·,·,·,·
COc1cc(/C=C/c2nc3ccccc3s2)cc(OC)c1O,–,–,0.8,–,–,–,–,–,–
CC(C)Sc1cc(N2CCCC2)nc(-c2ccc(F)cc2)n1,·,–,–,–,–,·,·,·,·
CCOC(=O)Cn1nnnc1CN(Cc1cccs1)Cc1cc2cc(C)ccc2[nH]c1=O,–,–,–,–,–,·,·,·,·
CC1CCCCN1C(=O)COC(=O)C1CCN(S(=O)(=O)c2ccc3c(c2)OCCO3)CC1 (configuration not stated),–,–,–,–,–,·,·,·,·
Cc1cccc(C)c1NC(=O)c1cccc(COc2cc(Cl)ccc2Cl)c1,–,–,–,–,–,·,·,·,·
CC(NC(=O)C1CCCN(C(=O)c2ccc(Cl)cc2)C1)c1cccc(C(F)(F)F)c1 (configuration not stated),–,–,–,–,·,·,·,·,·
Cc1cccc(NC(=O)CSc2nc(C)c(Cc3ccccc3)c(=O)[nH]2)c1C,–,·,2.1,·,–,–,–,–,–
O=C(Nc1ccccc1-c1nnc(SCc2ccccc2)o1)c1ccccc1,–,–,–,–,–,·,·,·,·
COc1ccc(CC(=O)OCC(=O)NC(=O)NC23CC4CC(CC(C4)C2)C3)cc1,–,–,0.7,–,–,–,–,–,–
C[C@H]1CN([C@@H](C)CO)C(=O)c2cc(Br)cnc2O[C@H]1CN(C)C(=O)Cc1ccccn1,·,–,·,·,·,·,·,·,·
COc1ccc(-c2nc(Cn3c(SCc4ccc(C)cc4)nc4ccncc43)c(C)o2)cc1OC,460,–,0.4,–,–,–,–,–,–
CCNc1nc(N)c(C(=O)c2ccc(Cl)s2)s1,–,–,–,–,–,·,·,·,·
COc1ccc(-c2cc(N3C(=O)Nc4ccccc4N3O)n[nH]2)cc1,–,–,6.5,–,–,–,–,–,–
Cc1ccc(-c2csc(C(C#N)=C3CCCC3)n2)cc1,–,–,–,–,–,·,·,·,·
O=C(CCl)Nc1ccc2c(c1)OCO2,–,–,1.2,–,–,–,–,–,–
Cc1ccc(S(=O)(=O)N2C[C@H]3N(C(=O)OC(C)C)N(C(=O)OC(C)C)C[C@H](OC(=O)NCC4CCCCC4)[C@@]3(O)C2)cc1,·,–,·,·,·,·,·,·,·
O=C(NCCC1CCCCN1S(=O)(=O)c1ccccc1)C(=O)Nc1ccc(F)cc1F (configuration not stated),–,–,–,–,–,·,·,·,·
COc1ccc(C(=O)OCC(=O)NCCN2C(=O)CSC2=O)cc1,–,–,–,–,–,–,–,–,–
Oc1cc(-n2cccn2)c(O)cc1-n1cccn1,–,–,–,–,–,·,·,·,·
COc1ccc(-c2cc(N3C(=O)Nc4ccccc4N3O)n[nH]2)cc1OC,·,–,–,–,–,·,·,·,·
CCCOC(=O)c1cccc(NC(=O)COc2ccc([N+](=O)[O-])cc2)c1,–,–,2.1,–,–,–,–,–,–
CCCC(=O)Nc1nc2ccc(OCC)cc2s1,–,–,–,–,–,·,·,·,·
COc1cc(/C=C(\C#N)c2nc3ccccc3n2C)cc(OC)c1O,–,–,1.0,–,–,–,–,–,–
SMILES,SUMO Mot1 rescue,V-ATPase pH,Efflux pump inh,ATG4B inh,AI-2 QS mod,Yeast cmpd fluor,CaMdr1 efflux inh,CaCdr2 efflux inh,CaCdr1 efflux inh
Oc1ccc(Br)cc1/C=N/n1c(-c2ccccc2)n[nH]c1=S,–,–,–,–,–,·,·,·,·
CCOC(=O)C1=C(C)Nc2sc(C(=O)c3ccc(OC)cc3)c(N)c2C1c1ccc(C(=O)OC)cc1 (configuration not stated),–,–,11.1,–,–,–,–,–,–
CCOC(=O)c1ccccc1NC(=O)CSc1ccc(-c2cccnc2)nn1,–,–,1.5,–,–,–,–,–,–
O=C(O)CNC(=O)c1ccc(Oc2c(F)c(F)c(Oc3ccc(C(=O)NCC(=O)O)cc3)c(F)c2F)cc1,–,–,–,–,–,·,·,·,·
COC(CNC(=O)C1CC(=O)N(CCc2ccc(C)cc2)C1)OC (configuration not stated),–,–,–,–,–,·,·,·,·
Cc1ccc2c(c1)C(c1ccncc1)=NNC(c1ccccc1)=N2,–,–,–,–,–,·,·,·,·
Cc1cc(=O)oc2c3c(cc(OCC(=O)N4CCC(C(=O)O)CC4)c12)OC(C)(C)CC3,–,–,–,–,–,·,·,·,·
O=c1c2ccccc2nc(/C=C/c2ccc([N+](=O)[O-])cc2)n1CCCO,–,–,–,–,–,·,·,·,·
Cc1ccc(OCCOc2ccc(Br)cc2)c([N+](=O)[O-])n1,–,–,–,–,–,·,·,·,·
CCN(C(=O)CCNC(=O)Cn1cnc2ccccc2c1=O)c1ccccc1F,–,–,–,–,–,·,·,·,·
CC1CN(C(=O)COC(=O)c2ccc(C#N)cc2)CC(C)O1 (configuration not stated),–,–,–,–,–,·,·,·,·
CCCNC(=O)c1ccc(N2CC3CC(C2)c2cccc(=O)n2C3)c(NC(=O)Nc2ccc(CC)cc2)c1 (configuration not stated),–,–,–,–,–,·,·,·,·
Cc1ccc(NC(=S)NC2CC3CCCC(C2)N3Cc2cccs2)cc1 (configuration not stated),–,–,–,–,–,·,·,·,·
O=C(CN1CCCCCC1)Nc1cccc([N+](=O)[O-])c1,–,–,–,–,–,·,·,·,·
COc1ccc(CCNC(=O)c2cc3c(cc2Cl)N2CCCCCC2=NS3(=O)=O)cc1,–,–,–,–,–,·,·,·,·
O=C(O)CC1(CC(=O)Nc2cccc(C(=O)O)c2)CCCC1,–,–,–,–,–,·,·,·,·
